# Measurements published in PubChem BioAssay.
# Calls of active or inactive are those of the source.
# Assays:
# [1] = probe aShh binding to arrayed compounds – biochemical, biotinylated probe, 635/667 nm fluorescence, primary screen (AID 1114); conditions: small-molecule microarray, higher = more signal;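 also: probe is biotin-labelled aShh protein from a stem cell growth factor screen; measures binding of labelled protein to compounds printed on the slide; score merges feature fluorescence at 667 nm with signal-to-noise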
# [2] = probe aNog binding to arrayed compounds – biochemical, biotinylated probe, 635/667 nm fluorescence, primary screen (AID 1115); conditions: small-molecule microarray, higher = more signal;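 also: probe is biotinylated aNog protein used at 0.15 µg/mL for 1 h at 4 C; z-score combines 667 nm fluorescence of each spot with its signal to noise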
# [3] = target: Torsin-1A-interacting protein 1 (Homo sapiens) (UniProt Q5JTV8); assay: compound microarray binding of lysate hLAP1 – cell lysate, small-molecule microarray, COS7 lysate, 635/667 nm fluorescence, primary screen (AID 1116); conditions: 635 nm fluorescence, higher = more signal
# Torsin-1A-interacting protein 1 (Homo sapiens), sequence (Q5JTV8 whole entry, looked up): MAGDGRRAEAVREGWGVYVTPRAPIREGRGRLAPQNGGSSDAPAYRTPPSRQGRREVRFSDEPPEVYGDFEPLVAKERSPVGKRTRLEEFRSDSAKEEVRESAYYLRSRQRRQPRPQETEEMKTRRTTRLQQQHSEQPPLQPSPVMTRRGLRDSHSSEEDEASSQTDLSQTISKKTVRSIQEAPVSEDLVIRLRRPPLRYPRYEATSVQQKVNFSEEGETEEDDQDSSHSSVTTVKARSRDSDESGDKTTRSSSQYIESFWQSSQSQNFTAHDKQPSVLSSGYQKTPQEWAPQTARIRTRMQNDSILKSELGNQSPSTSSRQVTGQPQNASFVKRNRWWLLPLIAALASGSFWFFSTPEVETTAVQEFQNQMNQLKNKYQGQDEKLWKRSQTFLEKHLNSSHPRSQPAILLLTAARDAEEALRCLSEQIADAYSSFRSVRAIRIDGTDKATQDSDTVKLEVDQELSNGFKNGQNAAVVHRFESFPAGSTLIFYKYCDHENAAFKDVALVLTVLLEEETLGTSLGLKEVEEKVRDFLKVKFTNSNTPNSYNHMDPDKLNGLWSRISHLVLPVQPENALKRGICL
# Albumin (Bos taurus) = Albumin (Bos taurus) (UniProt P02769); assay: compounds binding labelled BSA control protein – biochemical, small-molecule microarray, Alexa647 label, 635/667 nm fluorescence, artefact control for SMM control protein annotation, profiling panel (AID 1118); conditions: BSA-A647 binding, fluorescence 635 nm, higher = more signal;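 also: score merges 667 nm emission intensity and signal-to-noise per printed compound spot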
# Albumin (Bos taurus), sequence (P02769 whole entry, looked up): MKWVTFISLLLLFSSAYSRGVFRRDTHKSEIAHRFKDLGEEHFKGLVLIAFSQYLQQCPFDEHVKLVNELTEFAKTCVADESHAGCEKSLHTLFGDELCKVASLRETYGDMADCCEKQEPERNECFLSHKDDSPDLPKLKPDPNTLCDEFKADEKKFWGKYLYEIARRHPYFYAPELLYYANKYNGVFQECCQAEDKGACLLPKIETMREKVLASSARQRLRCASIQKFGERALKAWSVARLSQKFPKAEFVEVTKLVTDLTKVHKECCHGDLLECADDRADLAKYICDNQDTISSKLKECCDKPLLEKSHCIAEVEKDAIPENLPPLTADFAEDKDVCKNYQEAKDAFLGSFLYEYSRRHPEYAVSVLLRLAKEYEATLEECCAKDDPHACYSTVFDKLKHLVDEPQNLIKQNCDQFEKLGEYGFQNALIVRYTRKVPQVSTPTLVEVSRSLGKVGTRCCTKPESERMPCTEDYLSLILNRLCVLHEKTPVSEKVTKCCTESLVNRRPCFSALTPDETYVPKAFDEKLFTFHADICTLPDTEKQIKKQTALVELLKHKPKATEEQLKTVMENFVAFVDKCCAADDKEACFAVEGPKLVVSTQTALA
# [4] = probe aXIP binding to arrayed compounds – biochemical, NeuroSMM set, 635/667 nm fluorescence, primary screen (AID 1119); conditions: small-molecule microarray, higher = more signal, called active from +8 up or from −8 down;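 also: probe is the protein aXip251-270 applied at 1 µg/mL to compound-printed slides; binding of probe to printed compounds measured as 667 nm fluorescence plus signal to noise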
# [5] = probe aNOTCH3 binding on compound microarray – biochemical, small-molecule microarray, 635/667 nm fluorescence, primary screen (AID 1120); conditions: higher = more signal;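 also: probe is a biotin-tagged antibody raised against NOTCH3 rather than NOTCH3 protein; score merges spot fluorescence near 667 nm with spot signal to noise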
# [6] = probe aNOTCH2 binding on compound microarray – biochemical, small-molecule microarray, 635/667 nm fluorescence, primary screen (AID 1121); conditions: higher = more signal;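 also: score merges feature fluorescence read at 667 nm with its signal to noise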
# [7] = target: Carbonic anhydrase 2 (Homo sapiens) (UniProt P00918); assay: compounds binding carbonic anhydrase 2 – biochemical, small-molecule microarray, Alexa647-labelled CAII, profiling panel (AID 1122); conditions: CAII-A647 binding fluorescence, higher = more signal
# [8] = COS7 lysate on small-molecule microarray, probe aHis, 635 nm (AID 1123); conditions: COS7 cell lysate, fluorescence, higher = more signal;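 also: z-score combines 667nm fluorescence intensity with signal-to-noise per printed compound spot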
# [9] = probe aLAP1 signal on lysate-treated microarray – cell lysate, small-molecule microarray, COS7 lysate, primary screen (AID 1124); conditions: probe aLAP1, fluorescence, higher = more signal;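 also: lysate comes from COS7 cells expressing LAP1 and is applied at 0.3 µg/mL; score merges spot fluorescence near 667 nm with signal-to-noise over triplicate slides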
# Sam68 (KHDRBS1) = assay: compounds binding KHDRBS1 protein – biochemical, small-molecule microarray, 635 nm fluorescence, primary screen (AID 1125); conditions: higher = more signal;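 also: score merges 667 nm channel intensity with signal to noise over triplicate slides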
# [10] = test system: Chordin-like protein 2 (CHRDL2); assay: compounds binding chordin-like 2 – biochemical, small-molecule microarray, 635 nm fluorescence, primary screen (AID 1126); conditions: fluorescence 635 nm, higher = more signal;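 also: printed compound slides probed with Chrdl2 protein at 4 µg/mL for 1 h at 4 C; score merges 667 nm emission intensity with signal to noise over three replicate slides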
# [11] = target: Concanavalin-A (Canavalia ensiformis) (UniProt P02866); assay: compounds binding concanavalin A lectin – biochemical, small-molecule microarray, Alexa647 label, 635 nm, artefact control for SMM control protein annotation, primary screen (AID 1127); conditions: ConA-A647 binding fluorescence, higher = more signal;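 also: z combines 667 nm emission intensity with signal-to-noise across three replicate slides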
# Concanavalin-A (Canavalia ensiformis), sequence (P02866 whole entry, looked up): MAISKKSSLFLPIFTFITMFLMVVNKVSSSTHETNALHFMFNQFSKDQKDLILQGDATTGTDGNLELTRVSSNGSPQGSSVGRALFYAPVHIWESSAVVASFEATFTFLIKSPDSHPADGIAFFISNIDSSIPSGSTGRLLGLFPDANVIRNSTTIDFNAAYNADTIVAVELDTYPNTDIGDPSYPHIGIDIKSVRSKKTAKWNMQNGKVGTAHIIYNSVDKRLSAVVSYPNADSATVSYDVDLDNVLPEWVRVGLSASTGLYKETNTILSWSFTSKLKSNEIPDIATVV
# [12] = compounds binding Alexa647 anti-His antibody – biochemical, small-molecule microarray, 635 nm fluorescence, artefact control for SMM control protein annotation, primary screen (AID 1128); conditions: higher = more signal;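 also: score merges feature fluorescence with signal-to-noise for each printed compound spot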
# [13] = test system: Human papillomavirus type 1a E7 protein (residues 1-88); assay: HPV1a E7 small-molecule binders, primary screen, biochemical, small-molecule microarray, residues 1-88, 635 nm (AID 1129); conditions: small-molecule microarray binding, fluorescence 635 nm; higher = more signal
# [14] = target: Focal adhesion kinase 1 (Homo sapiens) (UniProt Q05397); assay: PTK2 protein binding on printed compound slides – biochemical, small-molecule microarray, 635/667 nm fluorescence, BSA, DTT, primary screen (AID 1130); conditions: 635 nm fluorescence, higher = more signal;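 also: composite of spot emission at 667 nm and signal to noise over triplicate slides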
# Focal adhesion kinase 1 (Homo sapiens), sequence (Q05397 whole entry, looked up): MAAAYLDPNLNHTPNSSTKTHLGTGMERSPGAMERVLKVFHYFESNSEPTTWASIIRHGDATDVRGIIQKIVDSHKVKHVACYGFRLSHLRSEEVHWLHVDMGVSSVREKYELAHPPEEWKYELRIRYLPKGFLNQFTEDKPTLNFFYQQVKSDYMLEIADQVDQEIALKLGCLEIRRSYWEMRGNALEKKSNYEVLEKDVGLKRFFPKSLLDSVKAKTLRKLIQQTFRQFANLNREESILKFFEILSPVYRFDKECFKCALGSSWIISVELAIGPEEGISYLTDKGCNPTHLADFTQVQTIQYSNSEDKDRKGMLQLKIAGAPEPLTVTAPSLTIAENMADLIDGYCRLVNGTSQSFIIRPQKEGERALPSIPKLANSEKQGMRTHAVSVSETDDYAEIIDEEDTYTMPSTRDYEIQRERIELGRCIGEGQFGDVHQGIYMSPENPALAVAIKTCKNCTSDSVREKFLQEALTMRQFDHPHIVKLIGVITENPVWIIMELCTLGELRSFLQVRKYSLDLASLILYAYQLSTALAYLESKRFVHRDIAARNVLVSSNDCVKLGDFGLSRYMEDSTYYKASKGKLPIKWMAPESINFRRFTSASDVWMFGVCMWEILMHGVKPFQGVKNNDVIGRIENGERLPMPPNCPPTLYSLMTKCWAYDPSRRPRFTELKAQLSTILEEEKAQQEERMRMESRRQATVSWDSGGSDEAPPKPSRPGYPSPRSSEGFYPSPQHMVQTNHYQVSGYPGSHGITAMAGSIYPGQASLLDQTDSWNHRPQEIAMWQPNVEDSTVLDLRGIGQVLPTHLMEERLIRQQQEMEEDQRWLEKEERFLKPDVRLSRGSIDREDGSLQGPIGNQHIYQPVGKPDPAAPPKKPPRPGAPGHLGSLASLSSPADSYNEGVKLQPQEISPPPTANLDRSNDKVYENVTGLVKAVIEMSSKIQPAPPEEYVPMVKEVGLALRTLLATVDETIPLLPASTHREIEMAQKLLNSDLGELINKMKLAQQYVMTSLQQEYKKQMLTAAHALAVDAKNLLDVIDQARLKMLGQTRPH
# [15] = test system: Fibrinogen (Alexa647-labelled); assay: Alexa647-fibrinogen binding to printed small molecules – biochemical, small-molecule microarray, 635/667 nm fluorescence, artefact control for SMM control-protein annotation, profiling panel (AID 1131); conditions: fibrinogen-A647 binding fluorescence, higher = more signal;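 also: z-score merges 667 nm fluorescence with per-spot signal-to-noise over triplicate slides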
# [16] = target: Follistatin (Homo sapiens) (UniProt P19883); assay: FST protein binding to printed compounds – biochemical, small-molecule microarray, 635/667 nm fluorescence, primary screen (AID 1132); conditions: 635 nm fluorescence, higher = more signal
# Follistatin (Homo sapiens), sequence (P19883 whole entry, looked up): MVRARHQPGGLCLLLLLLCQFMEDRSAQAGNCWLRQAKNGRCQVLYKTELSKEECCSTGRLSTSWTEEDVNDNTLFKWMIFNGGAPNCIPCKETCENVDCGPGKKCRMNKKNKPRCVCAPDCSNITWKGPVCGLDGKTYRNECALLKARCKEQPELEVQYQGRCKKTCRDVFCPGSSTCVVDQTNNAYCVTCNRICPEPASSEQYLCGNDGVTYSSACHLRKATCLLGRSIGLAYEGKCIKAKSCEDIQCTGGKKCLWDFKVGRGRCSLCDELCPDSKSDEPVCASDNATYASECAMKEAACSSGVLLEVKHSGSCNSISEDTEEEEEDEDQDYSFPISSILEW
# [17] = target: Fibroblast growth factor 2 (Homo sapiens) (UniProt P09038); assay: basic fibroblast growth factor binding to printed compounds – biochemical, small-molecule microarray, 635/667 nm fluorescence, primary screen (AID 1133); conditions: FGF2, fluorescence 635/667, higher = more signal
# Fibroblast growth factor 2 (Homo sapiens), sequence (P09038 whole entry, looked up): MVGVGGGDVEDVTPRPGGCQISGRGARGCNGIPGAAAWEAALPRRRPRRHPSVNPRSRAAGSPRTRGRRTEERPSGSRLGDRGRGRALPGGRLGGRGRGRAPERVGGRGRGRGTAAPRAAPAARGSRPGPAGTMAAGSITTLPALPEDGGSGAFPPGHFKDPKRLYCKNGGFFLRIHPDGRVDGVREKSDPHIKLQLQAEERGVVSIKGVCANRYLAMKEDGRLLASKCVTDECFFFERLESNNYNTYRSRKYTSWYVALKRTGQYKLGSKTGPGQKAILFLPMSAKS
# [18] = JC-1 mitochondrial potential readout, lung cancer cells – cell-based, A549, JC-1 fluorescence, basal, 24 h, 100 nL, profiling panel (AID 1138); conditions: higher = more signal;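 also: A549 lung adenocarcinoma cells under basal conditions with no added stimulus; test concentration not given here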
Structure (SMILES),composite z-score [1],composite z-score [2],composite z-score [3],composite z-score (Albumin (Bos taurus)),composite Z-score [4],composite z-score [5],composite z-score [6],composite z-score [7],composite z-score [8],composite z-score [9],composite z-score (Sam68 (KHDRBS1)),composite z-score [10],composite z-score [11],composite z-score [12],composite z-score [13],composite z-score [14],composite z-score [15],composite z-score [16],composite z-score [17],z-score [18]
CCOC(=O)C[C@H]1[C@H](OC(=O)c2ccc(-c3ccccc3)cc2)[C@@H](NC(=O)C2CCCCC2)c2cc(OCCCO)ccc2N1C(=O)c1ccc2ccccc2n1,-0.0133,0.037,0.729,0.821,-0.0871 (inactive),0.0179,0.0055,-0.252,0.915,0.243,1.3,-0.625,0.814,0.549,1.14,0.347,0.433,0.349,-0.243,1.14
CCCCC(=C=CC[C@H](O)c1cccc(OCCO)c1)CCO,0.0639,0.0511,0.338,0.15,-0.434 (inactive),-0.0699,-0.162,0.681,0.24,0.133,-0.319,-0.361,-0.245,0.0233,-0.282,0.44,-0.644,0.455,0.287,1.97
COc1ccc(C(=O)Nc2cccc(CN3C(=O)[C@@]4(O[C@@H](CCO)[C@H]([Si](C)(C)c5ccc(OC)cc5)[C@H]4C)c4ccccc43)c2)cc1,-0.0146,0.0043,0.0777,0.558,-0.0927 (inactive),-0.0343,-0.14,0.211,0.421,0.0002,1.18,-0.143,1.01,0.338,1.07,-0.177,0.795,1,-0.169,-1.29
CCOC(=O)C[C@H]1[C@H](OC(=O)c2ccc(-c3ccccc3)cc2)[C@@H](NC(=O)c2ccccc2)c2cc(OCCCO)ccc2N1C(=O)c1ccccc1,0.275,0.165,0.67,0.842,0.0948 (inactive),0.0162,-0.0232,0.395,1.67,0.658,1.33,-0.519,0.818,0.698,0.925,0.372,0.851,-0.129,0.253,2.3
